Source: PubChem BioAssay (NCATS)
Records with an inconclusive call do not appear. Activity calls are given as the source filed them. Calls come from the whole dose curve; as a rule, active = well fitted curve in the direction sought with a large enough effect; inconclusive = small, poorly fitted or top-dose-only effect, or another doubt; inactive = no such curve, though single readings can be large; an effect the other way counts as inactive or inconclusive.

Assays:
[1] = biological target: Lysine-specific demethylase 5B (Homo sapiens) (UniProt Q9UGL1); test: Optimization screen for KDM5B Histone Demethylases FDH coupled qHTS against the LOPAC library (AID 1347166)
Summary of the method: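 KDM5BDeltaAP (200nM final) preincubated 10 min with compound, then 12.5uM H3K4Me3, 25uM a-ketoglutarate, ascorbate, Fe(II), NAD+ and FDH added; 50mM HEPES pH 7.5, 0.01% Tween-20. NADH fluorescence (340/450 nm) change over 30 min, room temperature.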

[2] = qHTS to identify inhibitors of the type 1 interferon - major histocompatibility complex class I in skeletal muscle: primary screen against the NCATS LOPAC collection (AID 1347405);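 note: lytic HiBiT luminescence reporting HLA-B protein level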
Summary of the method: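 Luminescence from HiBiT fused to endogenous HLA-B in CRISPR-engineered human myoblasts served as the read-out. Cells received 4.0 ng/ml IFN-beta plus compound (seven concentrations, 1:4.3 steps, highest 46 uM final) for 24 hrs before lytic detection.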

[3] = qHTS to identify inhibitors of the type 1 interferon - major histocompatibility complex class I in skeletal muscle: primary screen against the NCATS Pharmaceutical Collection (AID 1347407);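 note: luminescence of HiBiT knocked into endogenous HLA-B as interferon-induced MHC class I level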
Summary of the method: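 Cells were seeded with 4 ng/ml IFN-beta, incubated 1 h, then dosed with compounds over eight 1:5 steps up to 46 uM final. After 24 h at 37 C, HiBiT lytic reagent was added and luminescence read after 10 min lysis in the dark.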

[4] = qHTS for inhibitors of adenylyl cyclases using a fission yeast platform: a pilot screen against the NCATS LOPAC library (AID 1347410)
Summary of the method: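 Growth medium went into the plates first, then compounds were pinned (final up to 57 µM), then CHP2027 yeast were added. Plates were incubated overnight (18 h) at 30C in the dark, and GFP was measured by laser scanning cytometry.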

[5] = biological target: Protein phosphatase 1D (Homo sapiens) (UniProt O15297); test: RapidFire Mass Spectrometry qHTS Assay for Modulators of WT P53-Induced Phosphatase 1 (WIP1) (AID 1347424);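 note: amount of dephosphorylated VEPPL-S-QETFS peptide product formed by WIP1; series mostly up to about 63 µM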
Summary of the method: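 10 nM WIP1 preincubated with compounds 1 hr at room temperature in pH 7.5 Tris buffer with 30 mM MgCl2, 1 mM TCEP; 2 uM VEPPL-pS-QETFS phosphopeptide for 5 min, formic acid quench; dephosphorylated product quantified by RapidFire MS against labelled standard.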

[6] = biological target: Protein phosphatase 1D (Homo sapiens) (UniProt O15297); test: Rhodamine-PBP qHTS Assay for Modulators of WT P53-Induced Phosphatase 1 (WIP1) (AID 1347425)
Summary of the method: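 Steps: enzyme with Rh-PBP sensor and compounds, room-temperature incubation of 1 hr, baseline read, addition of VEPPL-pS-QETFS (10 uM final), kinetic fluorescence reads at 525/598 nm. Activity equals final minus baseline signal.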

[7] = Validation qHTS assay for inhibitors of Activation Induced Cytidine Deaminase (AID): UDG Counterscreen signal (AID 1347427)
Summary of the method: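 Counterscreen read of UDG activity (2 U/mL, 4/3x) in the FRET deamination format with AID (1 uM, 4/3x), DJC20/DJC23 substrates (250 nM, 4x), 4 h at room temperature. NaOH stop, fluorescence at 560 ex/665 em.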

[8] = biological target: Single-stranded DNA cytosine deaminase (Homo sapiens) (UniProt Q9GZX7); test: Validation qHTS assay for inhibitors of Activation Induced Cytidine Deaminase (AID): AID signal (AID 1347429)
Summary of the method: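 Fluorescence at 540 nm excitation and 590 nm emission reports ssDNA cytosine deamination by AID, with UDG in the same well. Compound-treated reactions ran 4 hr at room temperature with DJC20/DJC23 substrate, followed by 30 min NaOH treatment.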

[9] = Primary qHTS for inhibitors of La Crosse Virus (LACV) - induced cell death in SH-SY5Y cells (AID 1508616);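 note: top concentration of the series differs between compounds; higher means more rescue of cells from virus-induced death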
Summary of the method: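 Protection against LACV-induced cell death is scored in SH-SY5Y cells exposed to compounds and virus (0.01 MOI) for 6 days. Data normalized to virus-infected DMSO wells and virus-free DMSO wells.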

[10] = biological target: Calcium and integrin-binding protein 1 (Homo sapiens) (UniProt Q99828); test: Validation qHTS for Identification of Calcium Integrin Binding protein 1 (CIB1) Competitor (AID 1508618)
Summary of the method: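 In this qHTS validation, the LOPAC set (up to 114 uM) was tested for blocking CIB1 binding to a fluorescein-tagged alphaIIb peptide, with FP detection at 480/540 nm.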

[11] = biological target: Calcium and integrin-binding protein 1 (Homo sapiens) (UniProt Q99828); test: Primary qHTS for Identification of Calcium Integrin Binding Protein 1 (CIB1) Competitor (AID 1508620);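 note: GST tagged CIB1 binding a fluorescein labelled alphaIIb integrin peptide tracer; top concentration of the series differs between compounds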
Summary of the method: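 Fluorescence polarization competition: GST-tagged CIB1 (1 uM final) preincubated with compound 15 min at room temperature, then FITC-labelled alphaIIb peptide (100 nM final) added. After 15 min at room temperature, polarization read at Ex 480/Em 540.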

[12] = Confirmatory screen NINDS Rhodamine qHTS for Zika virus inhibitors (AID 1347161);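 note: purified Zika NS2B-NS3 protease with linked NS2B cofactor domain and Rhodamine110 peptide substrate; series mostly up to about 110 µM; nearly all actives have a fitted effect of over 60% in size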
Summary of the method: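 In 10 mM Tris-HCl pH 8.0 containing 0.01% Tween 20, linked NS2B-NS3 protease (25 nM final) is exposed to test compounds for 15 min. Cleavage of 1.5 microM Rhodamine110 substrate is tracked by fluorescence over 15 min.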

[13] = Vero cells viability qHTS for Zika virus inhibitors (AID 1347167)
Summary of the method: (§1)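 Cells seeded at 2.5 x 10^5 cells/mL in DMEM with 4% FBS and attached overnight at 37 degrees C, then exposed to compound for 24 to 48 hours. Viability read as ATP content by CellTiter Glo luminescence.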

[14] = HepG2 cells viability qHTS for Zika virus inhibitors (AID 1347168)
Summary of the method: as §1

Measured: Potency

Chain of Calcium and integrin-binding protein 1 (Homo sapiens) (Q99828 whole entry, looked up): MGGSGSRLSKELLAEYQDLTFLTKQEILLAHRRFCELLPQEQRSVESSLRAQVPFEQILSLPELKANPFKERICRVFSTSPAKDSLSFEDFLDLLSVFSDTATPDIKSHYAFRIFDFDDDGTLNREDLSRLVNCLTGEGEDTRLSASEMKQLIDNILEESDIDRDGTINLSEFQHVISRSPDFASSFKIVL
Chain of Single-stranded DNA cytosine deaminase (Homo sapiens) (Q9GZX7 whole entry, looked up): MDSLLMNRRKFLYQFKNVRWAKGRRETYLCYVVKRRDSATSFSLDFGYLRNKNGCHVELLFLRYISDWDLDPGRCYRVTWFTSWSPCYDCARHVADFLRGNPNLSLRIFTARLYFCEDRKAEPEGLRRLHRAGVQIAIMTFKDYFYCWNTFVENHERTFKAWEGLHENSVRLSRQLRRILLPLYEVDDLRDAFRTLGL
Chain of Protein phosphatase 1D (Homo sapiens) (O15297 whole entry, looked up): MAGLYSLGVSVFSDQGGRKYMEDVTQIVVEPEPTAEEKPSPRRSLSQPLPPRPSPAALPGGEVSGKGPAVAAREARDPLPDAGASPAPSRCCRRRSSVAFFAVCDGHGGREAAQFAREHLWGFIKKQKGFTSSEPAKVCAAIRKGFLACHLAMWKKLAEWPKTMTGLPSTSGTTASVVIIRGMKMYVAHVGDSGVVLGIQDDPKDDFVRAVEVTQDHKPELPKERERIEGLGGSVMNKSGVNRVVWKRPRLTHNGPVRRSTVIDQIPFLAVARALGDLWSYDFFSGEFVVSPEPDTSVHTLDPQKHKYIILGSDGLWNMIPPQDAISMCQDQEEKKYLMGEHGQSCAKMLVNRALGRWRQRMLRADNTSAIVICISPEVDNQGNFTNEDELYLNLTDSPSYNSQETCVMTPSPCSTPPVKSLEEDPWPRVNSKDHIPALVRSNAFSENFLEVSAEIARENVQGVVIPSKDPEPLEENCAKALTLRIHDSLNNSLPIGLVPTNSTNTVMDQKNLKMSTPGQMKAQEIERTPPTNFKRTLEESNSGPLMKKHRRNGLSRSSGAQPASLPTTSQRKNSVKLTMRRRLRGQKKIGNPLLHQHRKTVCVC
Chain of Lysine-specific demethylase 5B (Homo sapiens) (Q9UGL1 whole entry, looked up): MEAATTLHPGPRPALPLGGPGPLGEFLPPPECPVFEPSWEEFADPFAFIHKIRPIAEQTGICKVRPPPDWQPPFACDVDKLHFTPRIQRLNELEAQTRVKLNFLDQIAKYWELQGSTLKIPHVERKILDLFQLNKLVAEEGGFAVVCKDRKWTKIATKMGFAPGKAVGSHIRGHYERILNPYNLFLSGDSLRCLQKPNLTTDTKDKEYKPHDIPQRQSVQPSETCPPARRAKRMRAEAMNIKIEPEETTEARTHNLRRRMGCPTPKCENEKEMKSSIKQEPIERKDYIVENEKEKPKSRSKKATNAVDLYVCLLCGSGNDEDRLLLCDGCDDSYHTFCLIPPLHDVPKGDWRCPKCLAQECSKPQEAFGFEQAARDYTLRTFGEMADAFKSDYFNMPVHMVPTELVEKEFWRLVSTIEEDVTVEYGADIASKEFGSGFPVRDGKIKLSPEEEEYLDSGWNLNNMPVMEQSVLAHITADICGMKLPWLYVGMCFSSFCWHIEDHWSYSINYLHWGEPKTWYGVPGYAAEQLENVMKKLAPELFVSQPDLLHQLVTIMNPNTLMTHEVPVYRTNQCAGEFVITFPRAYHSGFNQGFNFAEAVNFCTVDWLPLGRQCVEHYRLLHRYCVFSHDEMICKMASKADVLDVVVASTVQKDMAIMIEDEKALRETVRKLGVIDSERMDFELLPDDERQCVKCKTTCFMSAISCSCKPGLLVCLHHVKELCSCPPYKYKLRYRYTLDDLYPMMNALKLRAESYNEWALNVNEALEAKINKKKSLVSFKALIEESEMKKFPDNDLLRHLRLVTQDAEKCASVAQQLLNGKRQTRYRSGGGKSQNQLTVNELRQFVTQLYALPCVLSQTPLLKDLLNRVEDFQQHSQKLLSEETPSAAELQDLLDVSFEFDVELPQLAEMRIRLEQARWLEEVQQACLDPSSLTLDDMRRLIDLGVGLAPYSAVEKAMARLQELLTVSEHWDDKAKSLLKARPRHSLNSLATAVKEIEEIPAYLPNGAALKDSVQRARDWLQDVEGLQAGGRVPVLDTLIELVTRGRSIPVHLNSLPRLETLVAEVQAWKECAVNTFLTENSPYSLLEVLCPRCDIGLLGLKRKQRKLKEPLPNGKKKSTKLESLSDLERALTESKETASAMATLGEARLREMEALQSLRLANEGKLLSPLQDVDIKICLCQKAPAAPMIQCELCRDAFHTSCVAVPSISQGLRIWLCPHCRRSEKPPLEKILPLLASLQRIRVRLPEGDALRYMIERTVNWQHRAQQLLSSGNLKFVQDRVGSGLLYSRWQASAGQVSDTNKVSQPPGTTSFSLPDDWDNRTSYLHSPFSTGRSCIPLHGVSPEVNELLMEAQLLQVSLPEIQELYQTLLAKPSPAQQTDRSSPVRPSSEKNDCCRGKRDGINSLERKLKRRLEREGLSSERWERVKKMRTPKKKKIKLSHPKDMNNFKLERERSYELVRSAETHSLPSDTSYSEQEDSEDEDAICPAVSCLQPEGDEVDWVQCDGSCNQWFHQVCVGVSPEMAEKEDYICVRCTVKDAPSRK

COCCc1ccc(OCC(O)CNC(C)C)cc1 (configuration not stated)
not listed: [12] | [13] | [14]
inactive: all other assays above

CN/C(=C\[N+](=O)[O-])NCCSCc1ccc(CN(C)C)o1
not listed: [12] | [13] | [14]
inactive: all other assays above

Cc1nc2sccn2c(=O)c1CCN1CCC(=C(c2ccc(F)cc2)c2ccc(F)cc2)CC1
not listed: [1] | [10]
inactive: all other assays above

CNCCC(Oc1ccccc1OC)c1ccccc1 (configuration not stated)
not listed: [12] | [13] | [14]
inactive: all other assays above

CN1C(=O)CC[C@H]1c1cccnc1
not listed: [12] | [13] | [14]
inactive: all other assays above

CSc1ccc(C(=O)c2[nH]c(=O)[nH]c2C)cc1
not listed: [9] | [10] | [12] | [13] | [14]
inactive: all other assays above

CCNC(=O)N1CCN(CCCC(c2ccc(F)cc2)c2ccc(F)cc2)CC1
not listed: [12] | [13] | [14]
inactive: all other assays above

CCn1ccnc1CC1COc2ccccc2O1 (configuration not stated)
not listed: [12] | [13] | [14]
inactive: all other assays above

CCn1nc(C(=O)O)c(=O)c2cc3c(cc21)OCO3
not listed: [10] | [12] | [13] | [14]
inactive: all other assays above

CN(C)C(=O)Oc1ccc[n+](C)c1
not listed: [10] | [12] | [13] | [14]
inactive: all other assays above

CCCCNc1c(C(=O)OCC)c(C)nc2c1cnn2CC
not listed: [10] | [12] | [13] | [14]
inactive: all other assays above
